# Records with an inconclusive call do not appear. Some compounds were tested as several samples or in several runs, with calls that do not always agree. Active and inactive are the calls of the source. Rule for the calls, unless noted: active = hit-call score of the fitted dose curve at least 0.9, where 1 is the maximum; inconclusive = response in the unintended direction; inactive = score below 0.9.
# Assays:
# [1] = target: human Dopamine Transporter (DAT), SLC6A3 (gene 6531) (UniProt Q01959); assay: NVS_TR_hDAT: NovaScreen (NVS) Transporter Assay for human Dopamine Transporter (DAT) (AID 2283374);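 note: activity means loss of bound radioligand signal relative to DMSO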
# Sequence of human Dopamine Transporter (DAT), SLC6A3 (gene 6531) (Q01959 whole entry, looked up): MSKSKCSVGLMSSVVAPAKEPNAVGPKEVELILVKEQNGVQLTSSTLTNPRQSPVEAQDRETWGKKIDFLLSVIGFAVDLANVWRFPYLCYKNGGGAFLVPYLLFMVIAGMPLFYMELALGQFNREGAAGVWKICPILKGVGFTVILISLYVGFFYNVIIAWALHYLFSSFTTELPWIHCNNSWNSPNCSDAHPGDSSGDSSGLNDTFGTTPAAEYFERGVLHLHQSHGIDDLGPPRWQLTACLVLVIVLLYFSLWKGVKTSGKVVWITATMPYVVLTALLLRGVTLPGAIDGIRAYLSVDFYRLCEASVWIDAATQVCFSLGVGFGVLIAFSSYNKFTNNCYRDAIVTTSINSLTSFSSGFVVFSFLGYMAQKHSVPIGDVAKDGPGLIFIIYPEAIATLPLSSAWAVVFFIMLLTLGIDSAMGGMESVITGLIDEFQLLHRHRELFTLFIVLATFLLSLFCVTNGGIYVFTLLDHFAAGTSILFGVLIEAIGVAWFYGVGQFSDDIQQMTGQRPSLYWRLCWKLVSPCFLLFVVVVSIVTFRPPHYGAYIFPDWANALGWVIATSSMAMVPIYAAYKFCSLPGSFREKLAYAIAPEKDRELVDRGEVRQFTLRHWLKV
# In short: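 hDAT membranes + tritiated/iodinated radioligand, competitive displacement; 1 h; filter scintillation readout. Single conc 25 uM (duplicate), then conc-response for actives. DMSO = negative control.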
# [2] = target: Estrogen receptor beta (Homo sapiens) (UniProt Q92731); assay: OT_ER_ERbERb_1440: Odyssey Thera (OT) 24-hour HEK293T Protein-Complementation Assay for Estrogen Receptor-beta/-beta Homodimer (AID 2283380);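 note: scored as signal increase over DMSO baseline for both agonists and antagonists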
# Sequence of Estrogen receptor beta (Homo sapiens) (Q92731 whole entry, looked up, the tested form may be a part): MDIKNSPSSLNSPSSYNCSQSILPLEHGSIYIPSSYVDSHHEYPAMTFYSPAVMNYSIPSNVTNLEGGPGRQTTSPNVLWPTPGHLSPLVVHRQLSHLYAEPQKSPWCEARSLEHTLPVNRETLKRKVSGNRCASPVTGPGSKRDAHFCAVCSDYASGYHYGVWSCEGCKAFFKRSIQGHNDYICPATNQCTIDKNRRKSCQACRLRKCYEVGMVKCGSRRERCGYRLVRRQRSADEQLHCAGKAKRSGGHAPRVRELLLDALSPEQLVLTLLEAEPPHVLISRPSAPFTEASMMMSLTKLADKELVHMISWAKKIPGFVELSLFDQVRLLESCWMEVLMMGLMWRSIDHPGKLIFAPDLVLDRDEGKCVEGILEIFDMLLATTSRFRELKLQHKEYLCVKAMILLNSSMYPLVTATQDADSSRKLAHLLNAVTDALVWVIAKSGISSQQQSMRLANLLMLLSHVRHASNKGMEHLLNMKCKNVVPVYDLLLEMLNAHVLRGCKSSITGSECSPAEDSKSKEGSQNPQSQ
# In short: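 HEK293T cells stably expressing ER beta LBD (aa 310-547) homodimer fragment-complementation reporter, dosed 24 h. Cells formaldehyde-fixed, Draq5-stained; gain in nuclear (agonist) or nuclear plus cytoplasmic (antagonist) fluorescence versus DMSO read by laser scanning cytometry.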
# [3] = target: Estrogen receptor (Homo sapiens) (UniProt P03372); assay: OT_ERa_GFPERaERE_0480: Odyssey Thera (OT) 8-hour HeLa Transcription Induction Assay for Estrogen Receptor (AID 2283381; active = hit-call score of the fitted dose curve at least 0.9, where 1 is the maximum; inactive = score below 0.9)
# Sequence of Estrogen receptor (Homo sapiens) (P03372 whole entry, looked up): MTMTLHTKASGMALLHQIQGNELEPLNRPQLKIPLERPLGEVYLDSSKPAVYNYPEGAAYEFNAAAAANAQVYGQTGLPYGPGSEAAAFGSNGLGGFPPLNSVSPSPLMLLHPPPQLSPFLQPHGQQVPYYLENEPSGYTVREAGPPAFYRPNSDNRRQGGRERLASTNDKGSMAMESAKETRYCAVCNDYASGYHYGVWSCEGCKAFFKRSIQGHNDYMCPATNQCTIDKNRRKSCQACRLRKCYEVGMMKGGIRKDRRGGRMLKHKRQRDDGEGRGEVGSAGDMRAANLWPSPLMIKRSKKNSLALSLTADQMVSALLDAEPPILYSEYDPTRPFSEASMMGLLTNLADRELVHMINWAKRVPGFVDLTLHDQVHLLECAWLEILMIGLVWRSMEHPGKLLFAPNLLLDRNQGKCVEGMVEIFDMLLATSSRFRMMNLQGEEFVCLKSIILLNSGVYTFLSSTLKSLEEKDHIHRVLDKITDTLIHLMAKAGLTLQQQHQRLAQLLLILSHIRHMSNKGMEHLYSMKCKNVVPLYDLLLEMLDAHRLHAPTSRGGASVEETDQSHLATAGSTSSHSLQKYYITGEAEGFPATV
# In short: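 An 8 h HeLa transcription-induction format with a GFP reporter under ERE control, read by fluorescence microscopy; single endpoint fitted positively with DMSO as baseline.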
# [4] = target: Estrogen receptor (Homo sapiens) (UniProt P03372); assay: OT_ERa_GFPERaERE_0120: Odyssey Thera (OT) 2-hour HeLa Transcription Induction Assay for Estrogen Receptor (AID 2283382)
# In short: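 Two-hour compound treatment of HeLa cells preceded microscopy imaging of an inducible fluorescent reporter. Image-based quantification gave one endpoint, analysed for signal increase relative to DMSO controls.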
# [5] = target: Retinoic acid receptor RXR-alpha (Homo sapiens) (UniProt P19793); assay: OT_NURR1_NURR1RXRa_0480: Odyssey Thera (OT) 8-hour HEK293T Protein Complementation Assay for Nurr1/retinoid X receptor (RXR) (AID 2283385)
# Sequence of Retinoic acid receptor RXR-alpha (Homo sapiens) (P19793 whole entry, looked up, the tested form may be a part): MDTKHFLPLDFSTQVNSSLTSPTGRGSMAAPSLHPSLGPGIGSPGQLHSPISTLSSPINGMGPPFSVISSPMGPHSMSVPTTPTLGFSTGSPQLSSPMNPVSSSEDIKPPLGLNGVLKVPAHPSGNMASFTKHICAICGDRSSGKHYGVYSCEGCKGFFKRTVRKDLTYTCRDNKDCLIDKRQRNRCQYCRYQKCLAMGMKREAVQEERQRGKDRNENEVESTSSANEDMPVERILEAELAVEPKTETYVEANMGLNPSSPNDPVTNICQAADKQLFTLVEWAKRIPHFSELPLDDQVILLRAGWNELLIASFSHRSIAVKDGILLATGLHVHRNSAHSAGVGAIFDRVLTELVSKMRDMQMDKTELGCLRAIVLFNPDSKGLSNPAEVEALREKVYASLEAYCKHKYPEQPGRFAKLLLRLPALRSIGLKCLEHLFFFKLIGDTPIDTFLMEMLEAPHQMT
# In short: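 Gain in fluorescent complementation signal over DMSO, measured 8 hours after chemical dosing of human kidney HEK293T cells, indicated enhanced Nurr1–RXRα association.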
# [6] = target: Retinoic acid receptor RXR-alpha (Homo sapiens) (UniProt P19793); assay: OT_NURR1_NURR1RXRa_1440: Odyssey Thera (OT) 24-hour HEK293T Protein Complementation Assay for Nurr1/retinoid X receptor (RXR) (AID 2283386)
# In short: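 Cell-based binding reporter: HEK293T cells, 24 h exposure, fluorescence-detected fragment complementation, DMSO as baseline.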
# [7] = target: Peroxisome proliferator-activated receptor gamma (Homo sapiens) (UniProt P37231); assay: OT_PPARg_PPARgSRC1_0480: Odyssey Thera (OT) 8-hour Protein-Complementation Assay for Peroxisome Proliferator-activated Receptor Gamma / SRC-1 Co-activator (AID 2283387);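 note: nuclear to cytoplasmic split Venus YFP fluorescence ratio reporting PPARg SRC-1 interaction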
# Sequence of Peroxisome proliferator-activated receptor gamma (Homo sapiens) (P37231 whole entry, looked up, the tested form may be a part): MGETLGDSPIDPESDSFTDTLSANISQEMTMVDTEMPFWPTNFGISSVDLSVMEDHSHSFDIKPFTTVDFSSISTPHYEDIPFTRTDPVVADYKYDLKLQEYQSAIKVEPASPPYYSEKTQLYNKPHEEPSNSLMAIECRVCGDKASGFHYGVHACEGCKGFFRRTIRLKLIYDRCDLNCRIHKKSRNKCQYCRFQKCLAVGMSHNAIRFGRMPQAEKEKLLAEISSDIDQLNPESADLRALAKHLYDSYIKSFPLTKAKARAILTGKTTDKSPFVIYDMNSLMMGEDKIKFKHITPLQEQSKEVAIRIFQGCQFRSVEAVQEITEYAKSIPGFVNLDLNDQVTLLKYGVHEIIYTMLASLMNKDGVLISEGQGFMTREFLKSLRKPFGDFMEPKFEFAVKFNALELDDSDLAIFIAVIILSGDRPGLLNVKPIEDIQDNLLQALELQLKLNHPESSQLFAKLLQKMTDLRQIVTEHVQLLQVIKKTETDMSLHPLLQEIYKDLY
# In short: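 Split-YFP (IFP1/IFP2) PPARg/SRC-1 reporter, HEK293T, 37 °C, 5% CO2; 8 h compound; formaldehyde fix + Draq5; high-content imaging, N/C ratio, ≥350 cells/image, positive direction vs DMSO.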
# [8] = target: Peroxisome proliferator-activated receptor gamma (Homo sapiens) (UniProt P37231); assay: OT_PPARg_PPARgSRC1_1440: Odyssey Thera (OT) 24-hour Protein-Complementation Assay for Peroxisome Proliferator-activated Receptor Gamma/ SRC-1 Co-activator (AID 2283388);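 note: nuclear to cytoplasmic ratio of reconstituted Venus YFP fluorescence in fixed imaged cells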
# In short: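 Readout is the 488 nm N/C fluorescence ratio from fixed, Draq5-stained HEK293T cells after 24 h compound exposure. Cells carried transiently transfected PPARg and SRC-1 fused to Venus fragments, transfected 48 h before treatment.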
# [9] = CEETOX_H295R_OHPREG: CeeTox H295R High-throughput Steroidogenesis Assay for OH-Pregnenolone (OHPREG) (AID 2283434; active = hit-call score of the fitted dose curve at least 0.9, where 1 is the maximum; inactive = score below 0.9); details: actives raise or lower the signal
# In short: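 H295R, 10 uM forskolin pre-stim 48 h; test chemical 48 h, 0.1% DMSO final. MTBE extraction, reverse-phase C18 HPLC-ESI+ MS/MS of medium. Gain/loss vs DMSO; viability by MTT in same wells.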
# [10] = target: mouse Estrogen Receptor alpha (Era), Esr1 (gene 13982) (UniProt P19785); assay: NVS_NR_mERa: NovaScreen (NVS) Nuclear Receptor Binding Assay for mouse Estrogen Receptor alpha (Era) (AID 2283378);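 note: hit means loss of bound radioligand signal relative to DMSO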
# Sequence of mouse Estrogen Receptor alpha (Era), Esr1 (gene 13982) (P19785 whole entry, looked up): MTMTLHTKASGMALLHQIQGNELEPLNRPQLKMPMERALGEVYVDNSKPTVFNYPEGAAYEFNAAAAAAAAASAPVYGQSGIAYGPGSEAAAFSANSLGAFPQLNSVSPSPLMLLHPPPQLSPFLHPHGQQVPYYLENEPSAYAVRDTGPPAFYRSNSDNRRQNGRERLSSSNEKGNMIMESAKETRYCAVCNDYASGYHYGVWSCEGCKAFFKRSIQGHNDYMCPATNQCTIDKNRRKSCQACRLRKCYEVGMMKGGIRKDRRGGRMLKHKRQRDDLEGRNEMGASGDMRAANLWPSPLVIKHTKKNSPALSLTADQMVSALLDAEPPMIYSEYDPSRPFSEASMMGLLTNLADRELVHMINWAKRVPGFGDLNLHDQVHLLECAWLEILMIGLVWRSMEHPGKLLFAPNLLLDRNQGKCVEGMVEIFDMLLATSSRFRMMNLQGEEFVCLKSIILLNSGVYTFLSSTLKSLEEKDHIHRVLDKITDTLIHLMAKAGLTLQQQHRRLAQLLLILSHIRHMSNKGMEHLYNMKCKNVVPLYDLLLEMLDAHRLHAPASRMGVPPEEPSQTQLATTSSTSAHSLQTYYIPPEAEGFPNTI
# In short: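 Filter radiodetection of radioligand displacement from extracted receptor protein, measured 18 h post-dose. Single 25 uM concentration in duplicate initially, with concentration-series follow-up. Binding loss fitted relative to DMSO.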
# [11] = CEETOX_H295R_11DCORT: CeeTox H295R High-throughput Steroidogenesis Assay for 11-Deoxycortisol (11DCORT) (AID 2283432; active = hit-call score of the fitted dose curve at least 0.9, where 1 is the maximum; inactive = score below 0.9); details: actives raise or lower the signal
# In short: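 Steroidogenesis in human H295R cells: 48 h chemical exposure after forskolin priming, 11-deoxycortisol measured by LC-MS/MS.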
# [12] = target: Agonist Androgen Response Element (ARE), AR (gene 367) (UniProt P10275); assay: OT_AR_ARELUC_AG_1440: Odyssey Thera (OT) 24-hour CHO-K1 Luciferase Assay for Agonist Androgen Response Element (ARE) (AID 2283379)
# Sequence of Agonist Androgen Response Element (ARE), AR (gene 367) (P10275 whole entry, looked up): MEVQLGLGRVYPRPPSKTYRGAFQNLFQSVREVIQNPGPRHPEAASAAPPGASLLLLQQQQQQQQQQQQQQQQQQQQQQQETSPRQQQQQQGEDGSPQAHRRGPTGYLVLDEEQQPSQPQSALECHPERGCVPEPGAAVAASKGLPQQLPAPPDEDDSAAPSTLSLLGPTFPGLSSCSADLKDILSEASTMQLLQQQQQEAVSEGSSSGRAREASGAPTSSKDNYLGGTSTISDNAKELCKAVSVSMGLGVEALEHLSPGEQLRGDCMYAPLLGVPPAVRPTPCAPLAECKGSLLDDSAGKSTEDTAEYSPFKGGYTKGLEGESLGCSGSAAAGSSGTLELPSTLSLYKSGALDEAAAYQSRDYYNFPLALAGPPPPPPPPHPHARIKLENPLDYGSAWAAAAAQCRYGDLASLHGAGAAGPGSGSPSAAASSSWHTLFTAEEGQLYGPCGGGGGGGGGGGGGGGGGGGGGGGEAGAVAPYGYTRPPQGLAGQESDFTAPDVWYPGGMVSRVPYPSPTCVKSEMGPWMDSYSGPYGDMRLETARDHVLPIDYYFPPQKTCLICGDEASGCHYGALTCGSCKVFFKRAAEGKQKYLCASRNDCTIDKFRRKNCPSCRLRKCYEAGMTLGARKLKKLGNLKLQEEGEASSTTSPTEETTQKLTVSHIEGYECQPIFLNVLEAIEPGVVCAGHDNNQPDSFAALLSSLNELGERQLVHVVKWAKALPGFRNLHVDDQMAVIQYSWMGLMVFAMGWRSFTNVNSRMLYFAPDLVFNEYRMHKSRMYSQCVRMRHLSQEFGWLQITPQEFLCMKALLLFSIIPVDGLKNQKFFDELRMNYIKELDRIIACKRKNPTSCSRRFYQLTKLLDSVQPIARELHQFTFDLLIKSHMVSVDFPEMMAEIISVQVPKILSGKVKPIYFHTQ
# In short: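 Gain-of-signal reporter endpoint: cells (CHO-K1, hamster) are treated 24 h, luciferin/ATP reagent added, and luminescence compared with DMSO baseline.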
# [13] = target: human Norepinephrine Transporter (NET), SLC6A2 (gene 6530) (UniProt P23975); assay: NVS_TR_hNET: NovaScreen (NVS) Transporter Assay for human Norepinephrine Transporter (NET) (AID 2283377);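 note: cell-free membrane protein extracted from CHO cells expressing human NET; displacement of radioligand from human NET seen as loss of scintillation signal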
# In short: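 CHO cell extracts expressing the transporter; tritiated or iodinated tracer displaced competitively; filtration plus scintillation readout at 1 h. Single-point duplicates at 25 uM, concentration series for follow-up; activity = signal drop relative to DMSO.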
# [14] = target: Bile acid receptor (Homo sapiens) (UniProt Q96RI1); assay: OT_FXR_FXRSRC1_0480: Odyssey Thera (OT) 8-hour HEK293T Protein-Complementation Assay for Farnesoid X receptor/SRC-1 Co-activator (AID 2283383)
# Sequence of Bile acid receptor (Homo sapiens) (Q96RI1 whole entry, looked up): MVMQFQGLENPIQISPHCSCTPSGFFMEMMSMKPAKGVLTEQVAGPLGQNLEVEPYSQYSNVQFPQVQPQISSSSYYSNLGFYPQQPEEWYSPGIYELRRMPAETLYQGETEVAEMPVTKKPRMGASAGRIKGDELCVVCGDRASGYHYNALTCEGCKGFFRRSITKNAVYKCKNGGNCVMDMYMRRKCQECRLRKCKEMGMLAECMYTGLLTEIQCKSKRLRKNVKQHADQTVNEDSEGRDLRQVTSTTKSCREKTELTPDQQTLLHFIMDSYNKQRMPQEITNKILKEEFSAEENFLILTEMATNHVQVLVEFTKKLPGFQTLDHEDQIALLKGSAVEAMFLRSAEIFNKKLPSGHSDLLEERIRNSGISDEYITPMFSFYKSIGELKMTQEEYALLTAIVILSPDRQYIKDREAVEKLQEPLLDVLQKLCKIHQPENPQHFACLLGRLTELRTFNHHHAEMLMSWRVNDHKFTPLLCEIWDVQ
# In short: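 Readings were taken 8 h after dosing HEK293T cells in a split-reporter complementation format pairing FXR with SRC-1. Increased fluorescence relative to DMSO-treated wells defined activity.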
# [15] = target: Bile acid receptor (Homo sapiens) (UniProt Q96RI1); assay: OT_FXR_FXRSRC1_1440: Odyssey Thera (OT) 24-hour HEK293T Protein-Complementation Assay for Farnesoid X receptor/SRC-1 Co-activator (AID 2283384)
# In short: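 Single endpoint, analysed for increased fluorescence against DMSO controls. HEK293T cells carrying FXR and SRC-1 linked to complementary reporter halves were exposed to chemicals for 24 h before reading.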
# [16] = system: guinea pig Dopamine Transporter (DAT), gene 100714898; assay: NVS_TR_gDAT: NovaScreen (NVS) Transporter Assay for guinea pig Dopamine Transporter (DAT) (AID 2283369);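 note: active compounds lower bound radioligand signal relative to DMSO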
# In short: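 Radioligand displacement on membranes from guinea pig striatum, 2 h exposure, bound label counted by filtration and scintillation. Tested at 25 uM in duplicate, then actives in concentration series to 50 uM; DMSO as negative control.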
Structure (SMILES),AC50 [1],outcome [2],outcome [3],outcome [4],outcome [5],outcome [6],outcome [7],outcome [8],outcome [9],outcome [10],outcome [11],outcome [1],outcome [12],AC50 [13],outcome [14],outcome [15],AC50 [6],AC50 [16]
CC1(C)CON(Cc2ccccc2Cl)C1=O,6.47 µM (active),inactive,inactive,inactive,inactive,inactive,inactive,inactive,inactive,–,–,–,–,–,–,–,–,–
CCCC(=NOCC)C1=C(O)CC(CC(C)SCC)CC1=O (stereo not drawn),–,inactive,inactive,inactive,inactive,inactive,inactive,inactive,inactive,inactive,inactive,–,–,–,–,–,–,–
COC(=O)N(C(=O)N1CO[C@@]2(C(=O)OC)Cc3cc(Cl)ccc3C2=N1)c1ccc(OC(F)(F)F)cc1,–,inactive,inactive,–,inactive,inactive,inactive,inactive,–,–,–,inactive,inactive,–,–,–,–,–
O=P(O)(O)CCCl,–,–,inactive,inactive,inactive,inactive,inactive,inactive,–,–,–,–,–,10.6 µM (active),inactive,inactive,–,–
CCOP(=O)(OCC)Oc1nc(Cl)c(Cl)cc1Cl,–,inactive,inactive,–,inactive,inactive,inactive,inactive,–,–,–,inactive,inactive,–,–,–,9.87 µM (active),–
CC1(C)CCC(=Cc2ccc(Cl)cc2)C1(O)Cn1cncn1 (stereo not drawn),0.545 µM (active),inactive,inactive,–,–,inactive,inactive,inactive,inactive,inactive,inactive,–,inactive,–,–,–,–,1.19 µM (active)
Cc1cnc(C2=NC(C)(C(C)C)C(=O)N2)c(C(=O)O)c1 (stereo not drawn),–,inactive,inactive,inactive,inactive,inactive,inactive,inactive,–,–,–,–,inactive,–,–,–,–,–
Clc1cccc(C(Cl)(Cl)Cl)n1,–,inactive,inactive,–,inactive,inactive,inactive,inactive,–,–,–,–,inactive,–,inactive,inactive,–,–

# Source: PubChem BioAssay (EPA / NIEHS)
